# Values joined by “and” are separate entries in the source; they are usually repeats but may differ in a detail not shown here. Equal entries are not always repeated. Active and inactive are the calls of the source. Calls come from the whole dose curve.
# Target: Glucocorticoid receptor (Homo sapiens) (UniProt P04150)
# Assay: GR-EFC Redistribution (AID 451)
# Conditions: CHO-K1 GR-EFC translocation, beta-gal luminescence, 2 h
# Source text: NIH Molecular Libraries Screening Centers Network [MLSCN]
# NIH Chemical Genomics Center [NCGC]
# The glucocorticoid receptor (GR) is a cytoplasmic receptor that belongs to the nuclear receptor family of ligand-dependent transcription factors. Upon glucocorticoid binding to its receptor, the glucocorticoid-GR complex translocates into the nucleus, where it binds as a dimer to specific DNA sequences (glucocorticoid response elements), enhancing or suppressing transcription of a wide variety of glucocorticoid-responsive genes. In addition to their important roles in normal physiology and metabolism, glucocorticoids are administered exogenously as treatments for a wide variety of allergic, autoimmune, and neoplastic conditions. Identification of compounds that modulate aspects of GR signalling would be useful in dissecting glucocorticoid response pathways as well as developing GR modulators with more targeted clinical effects.
# Traditionally, GR modulators have been identified using receptor binding or direct transactivation assays. However, assays for glucocorticoid-dependent nuclear translocation can also be used to screen for compounds affecting GR signaling.
# Immunocytochemical staining has been used to assay for GR translocation, but is not suitable for high throughout screening due to the multiple reagent addition and wash steps required. Recently, a novel cell-based GR assay in Enzyme Fragment Complementation (EFC) format was developed by DiscoveRx (Fremont, CA). The assay uses EFC of b-galactosidase (b-gal) as an indicator of GR-translocation in engineered CHO-K1 biosensor cells. The enzyme acceptor (EA) fragment of b-gal resides in the nucleus , as designed through the use of a proprietary set of sequence additions and modifications. The small peptide enzyme donor (ED) fragment of b-gal is fused directly to the C-terminus of GR, and is localized in the cytoplasm is the absence of receptor signaling. Upon binding to a GR ligand, the complex translocates to the nucleus, where intact enzyme activity is restored by complementation and b-gal activity is detected. We optimized this GR-EFC assay in homogenous 1536-well plate assay format for high throughput screening.
# NCGC Assay Protocol Summary:
# CHO-K1 cells stably expressing NLS-enzyme acceptor fragment (EA) of b-gal and GR-enzyme donor (ED) fragment of b-gal were maintained in F12 medium (Invitrogen, Carlsbad, CA) at 37 Celsius degrees under a humidified atmosphere containing 5% CO2 and 95% air. The medium contained 10% FBS, 2 mM L-glutamine, 50 U/ml penicillin 50 ug/ml streptomycin, and 250 ug/ml hygromycin and 500 ug/ml G418 (Invitrogen).
# GR-translocation was measured beta-gal enzyme activity using the PathHunter Detection Kit containing cell membrane permeablizing reagent and beta-gal substrate (DiscoveRx, Fremont, CA). All compounds were screened as titrations from 0.6 nM to 46 uM final concentration. The assay was performed in 1536-well format as follows:
# 5 uL cell suspension (1,000 cells)/well
# Incubation at 37 Celsius degrees for two hours
# 1.25 uL 1X detection buffer from the kit supplied by DiscoveRx
# Incubation at room temperature for one hour
# Read plate in luminescence mode in ViewLux plate reader (PerkinElmer)
# Keywords: NIH Roadmap, MLSCN, MLI, MLSMR, GR-EFC, GREFC, qHTS, NCGC
# Potency is the fitted concentration of half-maximal effect.
# Glucocorticoid receptor (Homo sapiens), sequence (P04150 whole entry, looked up): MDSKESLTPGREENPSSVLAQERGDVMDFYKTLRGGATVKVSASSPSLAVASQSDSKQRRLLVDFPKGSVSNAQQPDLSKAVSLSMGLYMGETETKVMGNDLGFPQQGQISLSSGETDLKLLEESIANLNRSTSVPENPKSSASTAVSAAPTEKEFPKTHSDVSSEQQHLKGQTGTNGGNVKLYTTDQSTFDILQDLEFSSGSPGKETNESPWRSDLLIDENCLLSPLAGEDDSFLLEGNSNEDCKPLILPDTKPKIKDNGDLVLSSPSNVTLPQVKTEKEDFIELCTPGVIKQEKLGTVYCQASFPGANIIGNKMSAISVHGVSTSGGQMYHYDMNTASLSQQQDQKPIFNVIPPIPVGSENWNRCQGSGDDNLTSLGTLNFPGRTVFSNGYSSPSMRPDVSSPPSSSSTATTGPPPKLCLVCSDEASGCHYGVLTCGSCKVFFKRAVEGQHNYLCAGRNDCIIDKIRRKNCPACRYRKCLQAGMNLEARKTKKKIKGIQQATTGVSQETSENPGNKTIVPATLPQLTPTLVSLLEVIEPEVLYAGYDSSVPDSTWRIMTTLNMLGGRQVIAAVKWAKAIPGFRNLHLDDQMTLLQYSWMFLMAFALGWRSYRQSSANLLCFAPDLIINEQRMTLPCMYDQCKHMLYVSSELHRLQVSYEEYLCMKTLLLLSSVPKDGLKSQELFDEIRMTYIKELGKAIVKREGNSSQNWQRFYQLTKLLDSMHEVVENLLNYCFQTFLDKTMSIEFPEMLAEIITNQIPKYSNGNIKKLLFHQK
row,SMILES,Potency
1,COc1ccc(CNC(=O)/C=C\c2ccc3[nH]cc(CCN(C)C)c3c2)cc1,> 46 µM (inactive)
2,CS(=O)(=O)Nc1ccc(Cc2noc(-c3ccc4[nH]cc(CCN)c4c3)n2)cc1,> 46 µM (inactive)
3,O=C1CS[C@@H](c2ccccc2Cl)c2cc(Cl)ccc2N1,> 46 µM (inactive)
4,CC[C@H](Oc1ccc(Cl)cc1)C(=O)OC1C[C@H]2CC[C@@H](C1)N2C (stereo not given in full),> 46 µM (inactive)
5,N[C@@]1(C(=O)O)CC[C@H](C(=O)O)C1,> 46 µM (inactive)
6,N[C@H](Cc1o[nH]c(=O)c1Cl)C(=O)O,> 46 µM (inactive)
7,COc1ccc(-n2nc(C(F)(F)F)cc2-c2ccc(Cl)cc2)cc1,> 46 µM (inactive)
8,Cc1nc(N)sc1CCN,> 46 µM (inactive)
9,c1cncc([C@@H]2CCCCN2)c1,> 20.6 µM (inactive) and > 46 µM (inactive)
10,COC(=O)c1cc2c(cn1)[nH]c1ccccc12,> 46 µM (inactive)
11,CCOC(OCC)P(=O)(O)CCCN,> 46 µM (inactive)
12,CC(C)(c1ccc(OC[C@@H]2CO2)cc1)c1ccc(OC[C@H]2CO2)cc1,> 46 µM (inactive)
13,CC(C)[C@@H]1CN[C@H](C(=O)O)[C@@H]1CC(=O)O,> 46 µM (inactive)
14,CCCN(CCC)[C@@H]1CCc2c(OC)cccc2[C@@H]1C,> 46 µM (inactive)
15,COc1ccc2[nH]cc(CCN(C)C)c2c1,> 46 µM (inactive)
16,CC(C)(C)c1o[nH]c(=O)c1C[C@H](N)C(=O)O,> 46 µM (inactive)
17,Oc1ccc2c3c1O[C@H]1c4c(c5ccccc5n4Cc4ccccc4)C[C@]4(O)[C@H](C2)N(CC2CC2)CC[C@@]314,> 46 µM (inactive)
18,NC[C@H](CS(=O)(=O)O)c1ccc(Cl)cc1,> 46 µM (inactive)
19,CCCn1c(C)c(C(=O)c2cccc3ccccc23)c2ccccc21,> 46 µM (inactive)
20,Oc1ccc2c3c1O[C@H]1c4[nH]c5ccccc5c4C[C@]4(O)[C@H](C2)N(CC2CC2)CC[C@@]314,> 46 µM (inactive)

row,SMILES,Potency
1,CN1CCN(c2ccc3ccccc3n2)CC1,> 46 µM (inactive)
2,C/C(=C\[C@@H](N)C(=O)O)CP(=O)(O)O,> 46 µM (inactive)
3,C[C@H](N)Cc1c[nH]c2ccc(O)cc12,> 46 µM (inactive)
4,CCCOc1ccc2[nH]cc(C3=CCNCC3)c2n1,> 46 µM (inactive)
5,S=C=Nc1cccc(C2(N3CCCCC3)CCCCC2)c1,> 46 µM (inactive)
6,C[C@H](N)Cc1cnc[nH]1,> 46 µM (inactive)
7,COc1ccc2c(c1)[nH]c1c(C)nccc12,> 20.6 µM (inactive)
8,NC(N)=NCCCCCCCCCCN=C(N)N,> 46 µM (inactive)
9,CC(C)n1cnc2c(C(=O)N[C@H]3CN4CCC3CC4)cc(Cl)cc21,> 46 µM (inactive)
10,CN1C(=O)CCS(=O)(=O)[C@H]1c1ccc(Cl)cc1,> 46 µM (inactive)
11,c1ccc([C@H]2CNCc3ccccc32)cc1,> 46 µM (inactive)
12,N[C@H](CCP(=O)(O)O)C(=O)O,> 46 µM (inactive)
13,Clc1ccc(C2=CCC[C@H]3CC[C@@H]2N3)cn1,> 46 µM (inactive)
14,O=C1/C(=C\c2ccccc2)C[C@@]2(O)[C@H]3Cc4ccc(O)c5c4[C@@]2(CCN3CC2CC2)[C@@H]1O5,> 46 µM (inactive)
15,CC(=O)O[C@@H]1CN2CCC1CC2,> 46 µM (inactive)
16,CN1Cc2ccccc2[C@@H]2c3cccc4[nH]cc(c34)C[C@H]21,> 46 µM (inactive)
17,c1ccc2c(c1)OC[C@@H](C1=NCCN1)O2,> 46 µM (inactive) and > 20.6 µM (inactive)
18,NC[C@H](CP(=O)(O)O)c1ccc(Cl)cc1,> 46 µM (inactive)
19,c1ccc(CCCCN2CCC(c3ccccc3)CC2)cc1,> 46 µM (inactive)
20,N[C@@H](CCCCP(=O)(O)O)C(=O)O,> 46 µM (inactive)
